This is part of a sample that, as a whole, favours compounds with a hit. Of some 83,000 tested, about 20% had one in any assay.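 Interpretation: 100, growth as untreated; towards 0, rising growth inhibition; 0, no net growth; 0 to -100, cell death. Compounds scoring below 10 were considered active.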 A number with no mark means an inactive call. Calls of active or inactive are those of the source.
Columns and labels:
Assay in all cases: NCI-60 one-dose screen, 48 h (100 = growth as untreated, 0 = no growth, -100 = all killed)
Details in all cases: 10 µM unless noted
DU-145 prostate = tested on: DU-145 prostate
K-562 leukemia = tested on: K-562 leukemia
MALME-3M melanoma = tested on: MALME-3M melanoma
MDA-MB-231 breast = tested on: MDA-MB-231 breast
RXF 393 renal = tested on: RXF 393 renal
SF-268 CNS = tested on: SF-268 CNS
SF-295 CNS = tested on: SF-295 CNS
SF-539 CNS = tested on: SF-539 CNS
UACC-257 melanoma = tested on: UACC-257 melanoma
M14 melanoma = tested on: M14 melanoma
HCT-15 colon = tested on: HCT-15 colon
SNB-75 CNS = tested on: SNB-75 CNS
SNB-19 CNS = tested on: SNB-19 CNS
U251 CNS = tested on: U251 CNS
PC-3 prostate = tested on: PC-3 prostate
SK-MEL-5 melanoma = tested on: SK-MEL-5 melanoma
UACC-62 melanoma = tested on: UACC-62 melanoma
LOX IMVI melanoma = tested on: LOX IMVI melanoma
SK-MEL-28 melanoma = tested on: SK-MEL-28 melanoma
HT29 colon = tested on: HT29 colon

Compound	growth (DU-145 prostate)	growth (K-562 leukemia)	growth (MALME-3M melanoma)	growth (MDA-MB-231 breast)	growth (RXF 393 renal)	growth (SF-268 CNS)	growth (SF-295 CNS)	growth (SF-539 CNS)	growth (UACC-257 melanoma)	growth (M14 melanoma)	growth (HCT-15 colon)	growth (SNB-75 CNS)	growth (SNB-19 CNS)	growth (U251 CNS)	growth (PC-3 prostate)	growth (SK-MEL-5 melanoma)	growth (UACC-62 melanoma)	growth (LOX IMVI melanoma)	growth (SK-MEL-28 melanoma)	growth (HT29 colon) [%]
COc1cc(/C=C2\C=C(c3ccccc3)N(CCc3ccccc3)C2=O)cc(OC)c1OC	73.8%	94.2%	50.1%	5.9% (active)	72.3%	44.7%	53.3%	-17.2% (active)	88.2%	73.6%	94.1%	-6.74% (active)	65.4%	52.5%	76.2%	57.7%	56.1%	58.2%	84.1%	–
C[C@H]1[C@H](C)CC[C@]2(C(=O)N3CCN(C)CC3)CC[C@]3(C)C(=CC[C@@H]4[C@@]5(C)C/C(=C/c6cccnc6)C(=O)C(C)(C)[C@@H]5CC[C@]43C)[C@H]12	-81.5% (active)	-46.3% (active)	-87.3% (active)	-80.1% (active)	-94.4% (active)	-80.3% (active)	-84.6% (active)	-84.6% (active)	-65.3% (active)	-81.8% (active)	-79.8% (active)	-9.56% (active)	-95.9% (active)	-96% (active)	-79.6% (active)	-97.6% (active)	-74.7% (active)	-97.1% (active)	-85.7% (active)	–
Cc1nc(C)c(-c2nn3c(-c4cccc(F)c4)nnc3s2)s1	102%	70.4%	111%	107%	96.3%	97.6%	100%	104%	92.4%	–	101%	113%	93.6%	93.5%	89.3%	92.8%	96%	99.9%	119%	86.6
CCn1c(Sc2nnc(NC(C)=O)s2)nc2c1c(=O)n(C)c(=O)n2C	99.2%	95.6%	99.1%	96%	91.2%	90.8%	98%	92.5%	103%	91.4%	97.5%	90%	96.8%	106%	91.9%	98.6%	93.3%	–	101%	–
C=C1C(=O)O[C@H]2[C@H]1CC/C(COC(=O)NCc1ccc(Cn3c(=O)sn(CCCCl)c3=O)cc1)=C\CC[C@@]1(C)O[C@@H]21	8.01% (active)	0.0582% (active)	-57.1% (active)	14.4%	-76.7% (active)	44.5%	101%	-7.17% (active)	10.4%	5.43% (active)	8.02% (active)	70.2%	76.1%	57.7%	67.1%	42.5%	26.8%	-48.2% (active)	28.1%	–
O=C1C2=C(CCN(Cc3ccccc3)C2)N2CCN=C2N1Cc1ccc(C(F)(F)F)cc1	33%	29.4%	30.4%	-9.28% (active)	54%	39.2%	-10.8% (active)	40.8%	15.5%	37.2%	13%	38.1%	27.7%	21.8%	20.3%	14.2%	–	29.2%	47.1%	–
CC(C)OC(=O)NNC(=O)c1ccncc1	111%	110%	93%	108%	120%	104%	113%	97.2%	105%	–	101%	91%	105%	98.1%	104%	114%	94%	101%	110%	110
CC(=O)Nc1cccc(C2=CC(c3ccc(C)cc3)n3ncnc3N2)c1 (stereo not given)	102%	86.2%	119%	87.8%	96.4%	94%	114%	95.3%	112%	112%	99.3%	94.2%	91.1%	97.3%	84.1%	91.3%	85.6%	93.8%	107%	–

— PubChem BioAssay (NCI)
